Source: PubChem
In the library only some 0.39% were active in any assay of this set; here they are far more common.
EPAC1 antagonist = antagonists of human EPAC1; EPAC1 GEF assay, Rap1b-BODIPY-GDP exchange fluorescence; Potency, µM (top dose mostly 115 µM), for the others: at the top dose activity change, negative = inhibition, usual class: inhibitors; actives 0.14% (n = 360,000);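 note: plate controls were vehicle for no effect and positive control for full effect; nearly all actives have a fitted effect of over 50% in size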
EPAC1 agonist = activates human EPAC1 exchange factor; EPAC1 agonist qHTS, biochemical assay; response scale: 100% = response to 6.5 mM cAMP; actives 0.073% (n = 360,000); Potency, µM (top dose mostly 154 µM), for the others: at the highest dose activation, usual class: activators; AID 720707; note: nearly all actives have a fitted effect of over 60% in size
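Nucleotide exchange assay: 100 nM EPAC1 with 250 nM Rap1B loaded with BODIPY-GDP and 50 uM GDP, room temperature. Fluorescence (480/540 nm) read every 5 min for 30 min; signal change normalized to 6.5 mM cAMP as full agonist.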
EPAC2 antagonist = EPAC2 (human) antagonism | EPAC2 GEF exchange of Rap1B-BODIPY-GDP, fluorescence | actives 0.18% (n = 360,000) | Potency, µM (titrated, usually from 114 µM), without a hit: top-dose activity, negative = inhibition, most hits filed as inhibitors; note: % is set by controls: 0 for no effect and ±100 for the full control effect; nearly all actives have a fitted effect of over 45% in size
EPAC2 agonist = activates human EPAC2 exchange factor; EPAC2 activation, biochemical qHTS; response scale: 100% = 6.5 mM cAMP response; Potency, µM (series often up to 154 µM), for the others: at the top dose activation, actives largely listed as activators; actives 0.079% (n = 360,000); AID 720711; note: nearly all actives have a fitted effect of over 50% in size
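Readout is BODIPY fluorescence (480 nm excitation, 540 nm emission), which falls as labeled GDP is exchanged off Rap1B. EPAC2 at 100 nM acted on 250 nM RAP1B-BODIPY-GDP with 50 uM GDP present.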
Numbers without * were called inactive. Calls come from the whole dose curve; as a rule, active = well fitted curve in the direction sought with a large enough effect; inconclusive = small, poorly fitted or top-dose-only effect, or another doubt; inactive = no such curve, though single readings can be large; an effect the other way counts as inactive or inconclusive. Potency is the fitted concentration of half-maximal effect.

What do the screens show for `Cc1ccc(N2C(=O)NC(=O)/C(=C\c3cc(C)n(-c4sc5c(c4C#N)CCCC5)c3C)C2=O)cc1`?
EPAC1 antagonist: 17.8µM*; EPAC1 agonist: 8.4%; EPAC2 antagonist: inconclusive; EPAC2 agonist: -11.8%

What do the screens show for `CC(C)(C)c1csc(NC(=O)Nc2ccccc2)n1`?
EPAC1 antagonist: inconclusive; EPAC1 agonist: 7.4%; EPAC2 antagonist: -17.3%; EPAC2 agonist: 21.8%

How did O=C1NCN(c2ccccc2)C12CCN(C(CCc1ccccc1)c1nnnn1C1CCCCC1)CC2 (configuration not stated) do in these assays?
EPAC1 antagonist: -6.5%; EPAC1 agonist: -3.9%; EPAC2 antagonist: 4.7%; EPAC2 agonist: 13.2%

How did Oc1c(Cl)c(Cl)c(Cl)c(Cl)c1Cl do in these assays?
EPAC1 antagonist: -22.2%; EPAC1 agonist: -32.4%; EPAC2 antagonist: 10µM*; EPAC2 agonist: -5.4%

Results for COc1ccc(CN2C(=O)NC(=O)/C(=C/c3ccc([N+](=O)[O-])s3)C2=O)cc1 ?
EPAC1 antagonist: 39.8µM*; EPAC1 agonist: -6.9%; EPAC2 antagonist: 3.3%; EPAC2 agonist: -10.1%

Results for Clc1ccc(CSc2nnc(-c3ccccn3)n2Cc2ccco2)cc1Cl ?
EPAC1 antagonist: -9.3%; EPAC1 agonist: -0.7%; EPAC2 antagonist: inconclusive; EPAC2 agonist: -10.5%

Results for Nc1c(Br)cc2c3c(cccc13)-c1ccccc1-2 ?
EPAC1 antagonist: inconclusive; EPAC1 agonist: inconclusive; EPAC2 antagonist: 19.9%; EPAC2 agonist: 24.5%

Results for Cc1cccc(OCCn2cccc2/C=C2/C(=O)NC(=O)N(Cc3ccco3)C2=O)c1 ?
EPAC1 antagonist: inconclusive; EPAC1 agonist: 1.8%; EPAC2 antagonist: -20.7%; EPAC2 agonist: 1.0%

Results for CCOC(=O)c1cc(CC)sc1/N=C/C1C(=O)NC(=S)NC1=O ?
EPAC1 antagonist: 4.5%; EPAC1 agonist: -1.8%; EPAC2 antagonist: 200.5%; EPAC2 agonist: 89.1µM*

How did C=CC[C@@H](CC(=O)N(CCO)Cc1ccccc1)C(=O)NC[C@@H](OC(=O)[C@@H](CC=C)CC(=O)OC(C)(C)C)c1ccccc1 do in these assays?
EPAC1 antagonist: -22.8%; EPAC1 agonist: -33.5%; EPAC2 antagonist: -23.2%; EPAC2 agonist: -5.2%

How did CCn1c(O)c(C=Nc2ccc(N3CCOCC3)c(Br)c2)c(=O)n(CC)c1=S do in these assays?
EPAC1 antagonist: 0.6%; EPAC1 agonist: 2.6%; EPAC2 antagonist: -5.3%; EPAC2 agonist: 2.4%

How did Cc1[nH]n(-c2ccccc2)c(=O)c1C(c1cccc([N+](=O)[O-])c1O)c1c(C)[nH]n(-c2ccccc2)c1=O do in these assays?
EPAC1 antagonist: 56.2µM*; EPAC1 agonist: 0.2%; EPAC2 antagonist: -11.4%; EPAC2 agonist: 0.7%

Results for Cc1cc(C=C(C#N)C#N)ccc1N1CCCC1 ?
EPAC1 antagonist: 2.0%; EPAC1 agonist: inconclusive; EPAC2 antagonist: 6.8%; EPAC2 agonist: 100µM*

What do the screens show for `O=C1NC(=O)N(c2cccc(Cl)c2)C(=O)/C1=C\c1ccc(Sc2nc3ccccc3[nH]2)o1`?
EPAC1 antagonist: 44.7µM*; EPAC1 agonist: -1.5%; EPAC2 antagonist: -2.7%; EPAC2 agonist: 0.7%

How did COc1ccc(C/C(=N\OC(C)=O)c2ccc(OC)cc2)cc1 do in these assays?
EPAC1 antagonist: 10.1%; EPAC1 agonist: -0.9%; EPAC2 antagonist: inconclusive; EPAC2 agonist: 10.3%

What do the screens show for `Cc1ccc2c(c1)C=CC(C#N)N2C(=O)Oc1ccccc1` (configuration not stated)?
EPAC1 antagonist: -19.2%; EPAC1 agonist: -17.6%; EPAC2 antagonist: inconclusive; EPAC2 agonist: 2.5%

How did CCN1/C(=C\C=C\C2=[N+](CC)c3ccccc3C2(C)C)C(C)(C)c2ccccc21 do in these assays?
EPAC1 antagonist: 93.6%; EPAC1 agonist: 79.4µM*; EPAC2 antagonist: 72.6%; EPAC2 agonist: 50.1µM*

What do the screens show for `Cc1c(Cc2ccccc2)c(=O)oc2cc(OCc3ccc(C(=O)O)cc3)ccc12`?
EPAC1 antagonist: -32.7%; EPAC1 agonist: -3.4%; EPAC2 antagonist: inconclusive; EPAC2 agonist: -3.9%

Results for CCn1c(O)c(C=Nc2ccc(N3CCOCC3)cc2)c(=O)n(CC)c1=S ?
EPAC1 antagonist: 1.2%; EPAC1 agonist: 6.8%; EPAC2 antagonist: 112.5%; EPAC2 agonist: 100µM*

How did C[C@H](CO)N1C[C@H](C)[C@@H](CN(C)C(=O)Nc2ccc(C(F)(F)F)cc2)Oc2c(NS(=O)(=O)c3cccs3)cccc2C1=O do in these assays?
EPAC1 antagonist: inconclusive; EPAC1 agonist: -10.7%; EPAC2 antagonist: -20.1%; EPAC2 agonist: -3.9%

How did COc1ccc(-n2c(O)c(/C=C/C=Nc3ccccc3)c(=O)[nH]c2=O)cc1 do in these assays?
EPAC1 antagonist: 25.5%; EPAC1 agonist: 100µM*; EPAC2 antagonist: 54.1%; EPAC2 agonist: inconclusive

How did O=C(C[C@H]1C=C[C@H](NC(=O)Nc2ccccc2F)[C@@H](CO)O1)NCc1ccc(-c2ccccc2)cc1 do in these assays?
EPAC1 antagonist: 4.7%; EPAC1 agonist: -1.4%; EPAC2 antagonist: inconclusive; EPAC2 agonist: 2.7%

How did Cc1cccc(C)c1-n1nnnc1C(c1cccs1)N1CCC2(CC1)C(=O)NCN2c1ccccc1 (configuration not stated) do in these assays?
EPAC1 antagonist: -2.2%; EPAC1 agonist: -1.7%; EPAC2 antagonist: 10.0%; EPAC2 agonist: -5.1%

What do the screens show for `O=C1NC(=O)N(Cc2ccco2)C(=O)/C1=C\c1cccn1CCOc1ccc(Cl)cc1`?
EPAC1 antagonist: 50.1µM*; EPAC1 agonist: -11.6%; EPAC2 antagonist: -8.0%; EPAC2 agonist: 4.8%

How did CCCCn1c(N)c(C(=O)OCCOC)c2nc3ccccc3nc21 do in these assays?
EPAC1 antagonist: -0.7%; EPAC1 agonist: 9.6%; EPAC2 antagonist: 4.6%; EPAC2 agonist: 18.4%

How did COc1ccccc1N1C(=O)NC(=O)/C(=C/c2ccc([N+](=O)[O-])s2)C1=O do in these assays?
EPAC1 antagonist: inconclusive; EPAC1 agonist: 2.3%; EPAC2 antagonist: -1.3%; EPAC2 agonist: 5.4%

What do the screens show for `CC(C)CCOP(=O)(c1ccc(N(C)C)cc1)C(O)c1c(Cl)cccc1Cl` (configuration not stated)?
EPAC1 antagonist: inconclusive; EPAC1 agonist: -3.4%; EPAC2 antagonist: inconclusive; EPAC2 agonist: 2.9%

How did Cn1cccc1/C=C1\C(=O)NC(=O)N(Cc2ccccc2Cl)C1=O do in these assays?
EPAC1 antagonist: 79.4µM*; EPAC1 agonist: -6.5%; EPAC2 antagonist: -4.0%; EPAC2 agonist: 5.4%

How did O=C1NC(=S)N(c2ccccc2)C(=O)/C1=C/c1ccco1 do in these assays?
EPAC1 antagonist: 20µM*; EPAC1 agonist: 21.1%; EPAC2 antagonist: -25.2%; EPAC2 agonist: 4.2%

Results for CCCOP(=O)(c1ccc(N(C)C)cc1)C(O)c1ccc(Cl)cc1Cl (configuration not stated) ?
EPAC1 antagonist: -23.8%; EPAC1 agonist: 1.6%; EPAC2 antagonist: inconclusive; EPAC2 agonist: 9.8%

Results for Cc1ccccc1N1C(=O)NC(=O)/C(=C\c2ccc3c(c2)CCCN3Cc2ccccc2)C1=O ?
EPAC1 antagonist: 35.5µM*; EPAC1 agonist: 12.3%; EPAC2 antagonist: -5.0%; EPAC2 agonist: -3.2%
